# Data as given in PubChem BioAssay (NCATS).
# Results filed as inconclusive are left out. Unmarked numbers belong to inactive results. Activity calls are given as the source filed them. Unless noted, calls come from the whole dose curve; as a rule, active = well fitted curve in either direction with a large enough effect (not every such curve was filed as active); inconclusive = small, poorly fitted or top-dose-only effect, or another doubt; inactive = flat fitted curve, though single readings scatter.
# Molecular target: Cytochrome P450 1A2 (Homo sapiens) (UniProt P05177)
# Assay: p450-cyp1a2 (AID 410; calls by dose curve; note: potency is the fitted concentration of half-maximal effect;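 for activity change, negative = inhibition: -100% = full effect of reference inhibitor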)
# Settings: recombinant CYP1A2, luciferin-ME demethylation, luminescence; series mostly up to 57 µM; activity change, negative = inhibition: at the top concentration
# In short: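 20nM CYP1A2, 100uM Luciferin-ME (=Km), 100mM KPO4; cpd 10 min RT; +NADPH regen, 60 min RT; stop/detect 20 min; luminescence. Normalized to furafylline 57 uM = full inhibition.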
# Cytochrome P450 1A2 (Homo sapiens), sequence (P05177 whole entry, looked up): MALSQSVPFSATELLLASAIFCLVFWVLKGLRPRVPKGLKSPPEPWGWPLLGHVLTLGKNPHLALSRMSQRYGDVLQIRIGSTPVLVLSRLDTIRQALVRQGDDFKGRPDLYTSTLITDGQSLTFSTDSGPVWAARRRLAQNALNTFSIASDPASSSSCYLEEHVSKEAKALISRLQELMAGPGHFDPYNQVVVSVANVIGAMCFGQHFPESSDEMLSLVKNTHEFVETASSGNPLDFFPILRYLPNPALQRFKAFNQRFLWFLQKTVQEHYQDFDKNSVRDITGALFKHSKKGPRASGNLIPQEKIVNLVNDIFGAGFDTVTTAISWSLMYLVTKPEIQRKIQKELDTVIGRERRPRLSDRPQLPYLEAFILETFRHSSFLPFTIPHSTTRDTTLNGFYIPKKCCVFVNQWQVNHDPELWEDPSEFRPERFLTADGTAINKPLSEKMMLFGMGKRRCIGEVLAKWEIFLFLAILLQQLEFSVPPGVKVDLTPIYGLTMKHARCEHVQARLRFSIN
SMILES,"activity change, negative = inhibition [%]",Potency
COc1ccccc1CN1CCC2(CC1)CCN(C(C)=O)CC2,13.1,–
N#Cc1ccc(CN2CCCC3(CCN(C(=O)c4cccc(F)c4)CC3)C2)cc1,1.6,–
O=C(c1ccco1)N1CCC2(CC1)CN(C(c1ccccc1)c1ccccc1)C2,-18.6,–
CS(=O)(=O)N1CCC2(CC1)CN(Cc1cc(C(F)(F)F)cc(C(F)(F)F)c1)C2,1.7,–
CC(C)NC(=O)N1CCCC2(CCN(C(=O)c3cc(C(F)(F)F)cc(C(F)(F)F)c3)CC2)C1,-10.6,–
N#Cc1cccc(NC(=O)N2CCC3(CC2)CCN(C(=O)c2csnn2)CC3)c1,-15.9,–
O=C(Oc1ccccc1)N1CCC[C@@]2(CCN(c3ncccn3)C2)C1,–,12.6 µM (active)
COCC(=O)N1CCC[C@@]2(CCN(Cc3ccccc3OC)C2)C1,6.8,–
CC(C)NC(=O)N1CC[C@@]2(CCCN(C(=O)c3cc(C(F)(F)F)cc(C(F)(F)F)c3)C2)C1,8.1,–
O=C(Nc1cccc(F)c1)N1CC[C@@]2(CCCNC2)C1,-12.5,–
COCC(=O)N1CCC2(CCCN(C(=O)Nc3ccc(OC)cc3)C2)CC1,-12,–
O=C(c1ccco1)N1CCC[C@@]2(CCN(Cc3ccccc3)C2)C1,-3.2,–
CC(=O)N1CCC2(CCCN(C(c3ccccc3)c3ccccc3)C2)CC1,–,15.8 µM (active)
COc1cccc(-c2ccc3ncnc(NC4CCNCC4)c3c2)c1,–,20 µM (active)
COc1ccccc1CN1CCCC2(CCN(S(C)(=O)=O)CC2)C1,-4.3,–
O=C(c1csnn1)N1CCC[C@@]2(CCN(Cc3nccs3)C2)C1,-3.6,–
O=C(c1csnn1)N1CCC2(CC1)CCN(c1ccccc1)CC2,–,15.8 µM (active)
CC(C)CN1CC[C@@]2(CCCN(C(=O)c3cnccn3)C2)C1,-15.1,–
CN(C)c1ncc2ncc(=O)n(Cc3ccc(F)cc3)c2n1,–,3.98 µM (active)
O=C(c1ccco1)N1CCC[C@@]2(CCN(c3ccccc3)C2)C1,–,7.94 µM (active)
CC(C)CN1CC[C@@]2(CCCN(S(=O)(=O)c3ccccc3)C2)C1,–,25.1 µM (active)

# Test system: not listed separately
# Assay: NFAT Signaling Pathway (AID 444);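 note: carbachol stimulus at about its EC50 of 1 µM final; % is set by controls: 0 for no effect and ±100 for the full control effect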
# Settings: Jurkat NFAT-bla M1, carbachol, beta-lactamase ratio, 5 h; at 7.69 µM (top of the series) unless noted
# In short: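 Jurkat cells with NFAT-driven β-lactamase reporter and co-expressed M1 receptor, stimulated with carbachol (final 1 uM, ~EC50), compound titration, 5 h at 37 °C. CCF4 loaded 1 h at RT; 460/530 nm ratio gave %activity and AC50.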
row,SMILES,"activity change, negative = inhibition"
1,COC(=O)N1CCC2(CCCN(Cc3ccccc3OC)C2)CC1,-73.7% (active)
2,Cc1noc(C)c1C(=O)N1CCC[C@@]2(CCN(Cc3ccccc3)C2)C1,4.21%
3,O=S(=O)(c1ccccc1)N1CCC2(CCCN(c3ncccn3)C2)CC1,5.51%
4,COc1ccc(NC(=O)N2CCCC3(CCNCC3)C2)cc1,1.68%
5,COc1ccc(NC(=O)N2CC3(CCN(C(C)=O)CC3)C2)cc1,-0.444%
6,CC(=O)N1CCC2(CC1)CN(c1ccccc1)C2,3.05%
7,COc1ccccc1CN1CC[C@@]2(CCCN(C(=O)c3cccn3C)C2)C1,-9.11%
8,Cn1cccc1C(=O)N1CCC[C@@]2(CCN(Cc3cc(C(F)(F)F)cc(C(F)(F)F)c3)C2)C1,7.04%
9,COc1ccccc1CN1CC[C@@]2(CCCN(C(C)=O)C2)C1,19.3%
10,COc1ccccc1CN1CC[C@@]2(CCCN(S(C)(=O)=O)C2)C1,-16.9%
11,O=C(c1csnn1)N1CCC2(CC1)CN(c1ccccc1)C2,-3.86%
12,COc1ccc(NC(=O)N2CC[C@@]3(CCCN(C(=O)c4cnccn4)C3)C2)cc1,-2.83%
13,CC(C)CN1CC[C@@]2(CCCN(C(=O)c3csnn3)C2)C1,-1.84%
14,CC(=O)N1CCC2(CC1)CCN(C(=O)Nc1cccc(F)c1)CC2,8.58%
15,O=C(c1cnccn1)N1CCC2(CCCN(c3ccccc3)C2)CC1,5.12%
16,O=C(c1ccncc1)N1CCC2(CC1)CCN(C(c1ccccc1)c1ccccc1)CC2,-18.3%
17,COCC(=O)N1CCC[C@@]2(CCN(C(=O)Nc3cccc(F)c3)C2)C1,9.68%
18,CC(C)NC(=O)N1CCCC2(CCN(C(=O)c3cccc(F)c3)CC2)C1,-16.5%
19,COc1ccccc1CN1CCC2(CC1)CCN(C(C)=O)CC2,-28.3%
20,N#Cc1ccc(CN2CCCC3(CCN(C(=O)c4cccc(F)c4)CC3)C2)cc1,-65.7% (active)

row,SMILES,"activity change, negative = inhibition"
1,O=C(c1ccco1)N1CCC2(CC1)CN(C(c1ccccc1)c1ccccc1)C2,11%
2,CS(=O)(=O)N1CCC2(CC1)CN(Cc1cc(C(F)(F)F)cc(C(F)(F)F)c1)C2,-8.2%
3,CC(C)NC(=O)N1CCCC2(CCN(C(=O)c3cc(C(F)(F)F)cc(C(F)(F)F)c3)CC2)C1,11.4%
4,N#Cc1cccc(NC(=O)N2CCC3(CC2)CCN(C(=O)c2csnn2)CC3)c1,11.9%
5,O=C(Oc1ccccc1)N1CCC[C@@]2(CCN(c3ncccn3)C2)C1,-0.482%
6,COCC(=O)N1CCC[C@@]2(CCN(Cc3ccccc3OC)C2)C1,7.38%
7,CC(C)NC(=O)N1CC[C@@]2(CCCN(C(=O)c3cc(C(F)(F)F)cc(C(F)(F)F)c3)C2)C1,9.52%
8,O=C(Nc1cccc(F)c1)N1CC[C@@]2(CCCNC2)C1,-0.699%
9,COCC(=O)N1CCC2(CCCN(C(=O)Nc3ccc(OC)cc3)C2)CC1,13.5%
10,O=C(c1ccco1)N1CCC[C@@]2(CCN(Cc3ccccc3)C2)C1,-3.82%
11,CC(=O)N1CCC2(CCCN(C(c3ccccc3)c3ccccc3)C2)CC1,28.1%
12,COc1cccc(-c2ccc3ncnc(NC4CCNCC4)c3c2)c1,13.6%
13,COc1ccccc1CN1CCCC2(CCN(S(C)(=O)=O)CC2)C1,-28.3%
14,O=C(c1csnn1)N1CCC[C@@]2(CCN(Cc3nccs3)C2)C1,2.26%
15,O=C(c1csnn1)N1CCC2(CC1)CCN(c1ccccc1)CC2,25.1%
16,CC(C)CN1CC[C@@]2(CCCN(C(=O)c3cnccn3)C2)C1,13.6%
17,CN(C)c1ncc2ncc(=O)n(Cc3ccc(F)cc3)c2n1,4.28%
18,O=C(c1ccco1)N1CCC[C@@]2(CCN(c3ccccc3)C2)C1,-13.1%
19,CC(C)CN1CC[C@@]2(CCCN(S(=O)(=O)c3ccccc3)C2)C1,-7.95%
